According to PubChem BioAssay (EPA / NIEHS):
Where “and” joins values, the source holds several entries; their conditions need not be identical. Equal entries are not always repeated. Inconclusive results are not listed. Some structures have more than one record in an assay (separate samples or runs), and their calls can disagree. Calls of active or inactive are those of the source. Rule for the calls, unless noted: active = hit-call score of the fitted dose curve at least 0.9, where 1 is the maximum; inactive = score below 0.9.

Tests used:
[1] = ATG_TAL_CIS: Attagene CIS-FACTORIAL HepG2 Assay for human TAL Basal Promoter (AID 2282966); conditions: HepG2 Attagene cis-factorial TAL promoter reporter; actives raise or lower the signal;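 note: background control endpoint measuring basal TAL promoter reporter mRNA not a specific factor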
Method in brief: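 HepG2, transient MRTU transfection, 24 h compound exposure; RNA → oligo(dT) RT → PCR → 6-FAM primer extension → HpaI digest → CE fluorescence. Bidirectional curve fit vs DMSO. Background-control readout.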

[2] = ATG_TGFb_CIS: Attagene CIS-FACTORIAL HepG2 Assay for human Transforming Growth Factor (TGF) (AID 2282967); conditions: HepG2 Attagene CIS TGFb reporter, mRNA transcription; actives raise or lower the signal
Method in brief: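 Bidirectional fitting relative to DMSO gave the endpoint. Underlying data: reporter mRNA from HepG2 cells carrying transiently transfected cis-regulated reporter constructs, harvested 24 h after dosing and analyzed by RT-PCR and capillary electrophoresis.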

[3] = ATG_VDRE_CIS: Attagene CIS-FACTORIAL HepG2 Assay for human Vitamin D Receptor Element (VDRE) (AID 2282968); conditions: HepG2 VDRE cis-reporter transcription, actives raise or lower the signal
Method in brief: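 Transient MRTU transfection of HepG2, 24 h compound exposure. Readout: reporter transcripts via RT-PCR and capillary electrophoresis, fluorescence. Bidirectional fit vs DMSO.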

[4] = biological target: X-box-binding protein 1 (Homo sapiens) (UniProt P17861); assay: ATG_Xbp1_CIS: Attagene CIS-FACTORIAL HepG2 Assay for human X-box Binding Protein 1 (XBP1) (AID 2282972); conditions: HepG2 XBP1 cis-element reporter, Attagene multiplex; actives raise or lower the signal
Method in brief: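 Changes in reporter transcript abundance, read by RT-PCR and capillary electrophoresis, reflect endogenous transcription factor activity. Transfected HepG2 cells received compound for 24 hours; DMSO defined baseline for bidirectional analysis.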

[5] = ATG_M_19_TRANS: Attagene TRANS-FACTORIAL HepG2 Assay for M19 Transcription Factor (Internal Marker) (AID 2282974; active = hit-call score of the fitted dose curve at least 0.9, where 1 is the maximum); conditions: HepG2 Attagene TRANS-FACTORIAL M19 internal marker reporter
Method in brief: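 Measured here: internal-marker reporter transcript from HepG2 cells transfected with MRTUs, harvested at 24 h. cDNA PCR products were 6-FAM labelled by primer extension, cut with HpaI for 2 h at 37 C, and resolved by CE.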

[6] = biological target: Bile acid receptor (Homo sapiens) (UniProt Q96RI1); assay: ATG_FXR_TRANS: Attagene TRANS-FACTORIAL HepG2 Assay for Farnesoid X Receptor (FXR) (AID 2282979; active = hit-call score of the fitted dose curve at least 0.9, where 1 is the maximum;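 note: hits raise reporter mRNA above DMSO so AC50 marks FXR activation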); conditions: HepG2 Attagene TRANS FXR-GAL4 reporter transcription
Method in brief: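 Read-out: fluorescent reporter transcripts quantified by capillary electrophoresis after RT-PCR of total RNA. Source cells were HepG2 transiently carrying chimeric NR-GAL4 plus GAL4-UAS reporter units, dosed 24 h. Activity fitted upward relative to DMSO baseline.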

[7] = ATG_M_32_TRANS: Attagene TRANS-FACTORIAL HepG2 Assay for M32 Transcription Factor (Internal Marker) (AID 2282984; active = hit-call score of the fitted dose curve at least 0.9, where 1 is the maximum;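 note: transcript level of a background control reporter unit measured by RT-PCR and capillary electrophoresis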); conditions: HepG2 Attagene TRANS M32 internal marker reporter
Method in brief: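 Read-out: fluorescent reporter cDNA fragments resolved by capillary electrophoresis after RT-PCR of total RNA. Transfected HepG2 cells were exposed to chemical for 24 h. Activity scored in the positive direction relative to DMSO.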

[8] = biological target: Transcriptional activator Myb (Homo sapiens) (UniProt P10242); assay: ATG_Myb_CIS: Attagene CIS-FACTORIAL HepG2 Assay for human Myeloblastosis (Myb) Proto-Oncogene Transcription Factor (AID 2282986); conditions: HepG2 Attagene CIS-FACTORIAL Myb reporter transcription; actives raise or lower the signal
Method in brief: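 Fluorescence signals from capillary electrophoresis of RT-PCR-amplified reporter cDNA give the read-out. Cells: HepG2 transfected with multiple cis-regulated reporter units. Exposure lasts 24 hours; DMSO defines baseline for gain or loss of signal.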

[9] = biological target: Nuclear respiratory factor 1 (Homo sapiens) (UniProt Q16656); assay: ATG_NRF1_CIS: Attagene CIS-FACTORIAL HepG2 Assay for human Nuclear Respiratory Factor 1 (NRF1) Orphan Gene (AID 2282987); conditions: HepG2 NRF1 cis-element reporter, Attagene multiplex; actives raise or lower the signal
Method in brief: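 Transcriptional reporter readout, one component of a 52-endpoint multiplexed HepG2 panel. Exposure 24 h; mRNA detected via RT-PCR and fluorescent capillary electrophoresis; fitting in both directions against DMSO.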

[10] = ATG_NFI_CIS: Attagene CIS-FACTORIAL HepG2 Assay for human Nuclear Factor I (NFI) (AID 2282989); conditions: HepG2 cis-regulatory reporter, NFI response element transcription; actives raise or lower the signal
Method in brief: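 Cells: human liver HepG2, transiently transfected with promoter-regulated reporter transcription units. Exposure 24 h. Detection: fluorescent RT-PCR products separated by capillary electrophoresis, normalised to DMSO negative control.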

[11] = biological target: Nuclear receptor subfamily 1 group I member 3 (Homo sapiens) (UniProt Q14994); assay: ATG_CAR_TRANS: Attagene TRANS-FACTORIAL HepG2 Assay for human Constitutive Androstane Receptor (CAR) (AID 2282969; active = hit-call score of the fitted dose curve at least 0.9, where 1 is the maximum;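 note: activators raise reporter mRNA above DMSO so AC50 marks induction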); conditions: HepG2 Attagene TRANS-FACTORIAL CAR reporter
Method in brief: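 Transiently transfected HepG2, multiplex TRANS reporters (CAR-Gal4 chimera driving GAL4-UAS reporter). 24 h dosing. Readout: reporter transcript by RT-PCR + capillary electrophoresis, fluorescence intensity; positive direction vs DMSO.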

[12] = ATG_GAL4_TRANS: Attagene TRANS-FACTORIAL HepG2 Assay for GAL4 (Internal Marker) (AID 2282976; active = hit-call score of the fitted dose curve at least 0.9, where 1 is the maximum); conditions: HepG2 Attagene TRANS GAL4 internal marker reporter
Method in brief: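 RT-PCR/capillary electrophoresis readout of reporter mRNA. HepG2, transient MRTU transfection (GAL4-UAS reporters), 24 h compound exposure. Background-control endpoint, positive direction vs DMSO baseline.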

[13] = biological target: Glucocorticoid receptor (Homo sapiens) (UniProt P04150); assay: ATG_GR_TRANS: Attagene TRANS-FACTORIAL HepG2 Assay for human Glucocorticoid Receptor (GR) (AID 2282978; active = hit-call score of the fitted dose curve at least 0.9, where 1 is the maximum;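 note: activators score as hits since higher reporter transcript over DMSO is fitted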); conditions: HepG2 Attagene TRANS GR reporter, mRNA transcription
Method in brief: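 Measurement of GAL4-UAS-driven reporter mRNA in human HepG2 liver cells 24 h post-dosing, using RT-PCR with fluorescent labelling and capillary electrophoresis; the transfected constructs report exogenous NR-GAL4 chimera activity, fitted upward against DMSO.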

[14] = biological target: Oxysterols receptor LXR-beta (Homo sapiens) (UniProt P55055); assay: ATG_LXRb_TRANS: Attagene TRANS-FACTORIAL HepG2 Assay for human Liver X Receptor beta (LXRb) (AID 2282981; active = hit-call score of the fitted dose curve at least 0.9, where 1 is the maximum); conditions: HepG2 Attagene TRANS GAL4-LXRb reporter, mRNA
Method in brief: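 Readout: fluorescent reporter mRNA fragments resolved by capillary electrophoresis after RT-PCR. System: transiently transfected human HepG2, exogenous LXRb-Gal4 chimera driving GAL4-UAS reporter, 24 h dosing. Activity fitted upward against DMSO baseline.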

[15] = biological target: Hepatocyte nuclear factor 4-alpha (Homo sapiens) (UniProt P41235); assay: ATG_HNF4a_TRANS: Attagene TRANS-FACTORIAL HepG2 Assay for human Hepatocyte Nuclear Factor 4 alpha (HNF4a) (AID 2282982; active = hit-call score of the fitted dose curve at least 0.9, where 1 is the maximum); conditions: HepG2 HNF4a transactivation reporter, mRNA readout
Method in brief: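 Transient MRTU transfection of HepG2, 24 h dosing. Readout: reporter mRNA via RT-PCR + capillary electrophoresis, fluorescence; activity fit upward relative to DMSO control.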

[16] = ATG_M_06_TRANS: Attagene TRANS-FACTORIAL HepG2 Assay for M06 Transcription Factor (Internal Marker) (AID 2282983; active = hit-call score of the fitted dose curve at least 0.9, where 1 is the maximum); conditions: HepG2 Attagene TRANS M06 internal marker reporter
Method in brief: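 Read-out: fluorescent reporter cDNA fragments resolved by capillary electrophoresis after RT-PCR and HpaI cut. Source cells were HepG2 carrying transfected multi-reporter GAL4 constructs, dosed 24 h. Increase over DMSO control analysed.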

[17] = biological target: Estrogen receptor (Homo sapiens) (UniProt P03372); assay: ATG_ERa_TRANS: Attagene TRANS-FACTORIAL HepG2 Assay for human Estrogen Receptor alpha (ERa) (AID 2282970; active = hit-call score of the fitted dose curve at least 0.9, where 1 is the maximum); conditions: HepG2 Attagene TRANS ERa GAL4 reporter, mRNA
Method in brief: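 Reporter mRNA induction after 24 hours, detected by fluorescent RT-PCR and capillary electrophoresis, gives the read-out. Cells are HepG2 transiently transfected with GAL4-UAS reporter transcription units responding to chimeric NR-Gal4. Activity is taken as gain of signal over DMSO baseline.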

[18] = biological target: Androgen receptor (Homo sapiens) (UniProt P10275); assay: ATG_AR_TRANS: Attagene TRANS-FACTORIAL HepG2 Assay for human Androgen Receptor (AR) (AID 2282973; active = hit-call score of the fitted dose curve at least 0.9, where 1 is the maximum); conditions: HepG2 Attagene TRANS-FACTORIAL AR reporter transcription
Method in brief: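 Readout is reporter transcript abundance, quantified by fluorescent RT-PCR products separated on capillary electrophoresis. Human HepG2 liver cells carried transiently transfected NR-Gal4 chimera plus GAL4-UAS reporter constructs and were dosed for 24 h; activity scored upward versus DMSO.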

Measured: AC50

Sequence of Oxysterols receptor LXR-beta (Homo sapiens) (P55055 whole entry, looked up, the tested form may be a part): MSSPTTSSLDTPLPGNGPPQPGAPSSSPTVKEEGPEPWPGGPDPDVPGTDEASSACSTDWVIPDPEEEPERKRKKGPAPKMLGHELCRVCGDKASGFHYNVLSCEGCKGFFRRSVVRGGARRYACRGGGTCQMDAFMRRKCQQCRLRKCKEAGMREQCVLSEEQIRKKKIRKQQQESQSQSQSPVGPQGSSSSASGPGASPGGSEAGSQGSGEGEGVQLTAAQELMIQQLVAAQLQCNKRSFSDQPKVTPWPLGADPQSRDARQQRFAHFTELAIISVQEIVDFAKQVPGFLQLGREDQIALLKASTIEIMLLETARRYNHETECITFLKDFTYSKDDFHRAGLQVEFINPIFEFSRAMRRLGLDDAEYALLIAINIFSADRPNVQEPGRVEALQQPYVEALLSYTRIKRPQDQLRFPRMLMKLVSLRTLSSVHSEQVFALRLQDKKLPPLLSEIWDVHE
Sequence of Bile acid receptor (Homo sapiens) (Q96RI1 whole entry, looked up, the tested form may be a part): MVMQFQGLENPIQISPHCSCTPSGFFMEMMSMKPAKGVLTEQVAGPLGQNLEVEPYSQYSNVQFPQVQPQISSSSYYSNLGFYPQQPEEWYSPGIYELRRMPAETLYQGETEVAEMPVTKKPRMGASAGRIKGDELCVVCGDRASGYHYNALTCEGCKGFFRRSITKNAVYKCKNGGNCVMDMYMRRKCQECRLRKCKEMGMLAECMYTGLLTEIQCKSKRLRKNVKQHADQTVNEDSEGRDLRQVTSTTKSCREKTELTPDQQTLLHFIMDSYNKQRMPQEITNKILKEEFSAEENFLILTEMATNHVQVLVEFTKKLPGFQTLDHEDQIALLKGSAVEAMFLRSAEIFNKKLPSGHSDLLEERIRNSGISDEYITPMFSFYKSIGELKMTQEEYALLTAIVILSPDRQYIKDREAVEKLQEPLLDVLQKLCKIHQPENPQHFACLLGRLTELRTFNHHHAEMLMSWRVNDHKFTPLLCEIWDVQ
Sequence of Nuclear respiratory factor 1 (Homo sapiens) (Q16656 whole entry, looked up): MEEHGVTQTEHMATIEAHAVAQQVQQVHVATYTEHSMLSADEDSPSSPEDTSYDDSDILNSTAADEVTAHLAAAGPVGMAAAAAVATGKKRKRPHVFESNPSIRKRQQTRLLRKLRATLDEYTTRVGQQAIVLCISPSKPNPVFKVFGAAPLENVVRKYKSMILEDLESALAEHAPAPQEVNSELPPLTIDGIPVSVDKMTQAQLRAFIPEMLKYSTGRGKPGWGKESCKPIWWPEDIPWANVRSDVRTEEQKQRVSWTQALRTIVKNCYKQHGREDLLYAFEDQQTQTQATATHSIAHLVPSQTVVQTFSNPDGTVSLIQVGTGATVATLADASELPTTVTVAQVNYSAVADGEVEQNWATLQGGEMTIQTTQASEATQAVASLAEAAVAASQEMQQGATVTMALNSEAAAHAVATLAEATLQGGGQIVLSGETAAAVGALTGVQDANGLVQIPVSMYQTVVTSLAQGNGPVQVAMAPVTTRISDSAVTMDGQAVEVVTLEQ
Sequence of Glucocorticoid receptor (Homo sapiens) (P04150 whole entry, looked up, the tested form may be a part): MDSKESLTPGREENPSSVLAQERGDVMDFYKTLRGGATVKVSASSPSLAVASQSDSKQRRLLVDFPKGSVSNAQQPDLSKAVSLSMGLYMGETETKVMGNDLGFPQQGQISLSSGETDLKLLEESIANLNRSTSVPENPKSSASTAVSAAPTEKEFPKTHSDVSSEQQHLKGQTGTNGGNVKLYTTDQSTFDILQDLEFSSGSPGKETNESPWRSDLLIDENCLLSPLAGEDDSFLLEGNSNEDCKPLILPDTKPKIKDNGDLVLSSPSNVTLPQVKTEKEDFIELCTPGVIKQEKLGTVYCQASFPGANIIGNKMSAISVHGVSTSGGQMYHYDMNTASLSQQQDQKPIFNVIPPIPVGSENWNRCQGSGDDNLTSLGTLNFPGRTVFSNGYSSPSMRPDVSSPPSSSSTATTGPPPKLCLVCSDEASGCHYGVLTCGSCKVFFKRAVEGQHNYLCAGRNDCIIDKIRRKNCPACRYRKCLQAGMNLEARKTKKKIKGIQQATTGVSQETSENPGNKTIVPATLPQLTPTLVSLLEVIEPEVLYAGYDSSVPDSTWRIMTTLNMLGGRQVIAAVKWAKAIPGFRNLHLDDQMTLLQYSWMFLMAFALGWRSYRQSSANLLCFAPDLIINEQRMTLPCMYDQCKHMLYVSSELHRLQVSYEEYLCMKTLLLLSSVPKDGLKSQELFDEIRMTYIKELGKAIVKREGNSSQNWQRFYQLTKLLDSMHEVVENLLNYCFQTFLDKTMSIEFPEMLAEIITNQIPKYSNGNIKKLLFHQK
Sequence of X-box-binding protein 1 (Homo sapiens) (P17861 whole entry, looked up): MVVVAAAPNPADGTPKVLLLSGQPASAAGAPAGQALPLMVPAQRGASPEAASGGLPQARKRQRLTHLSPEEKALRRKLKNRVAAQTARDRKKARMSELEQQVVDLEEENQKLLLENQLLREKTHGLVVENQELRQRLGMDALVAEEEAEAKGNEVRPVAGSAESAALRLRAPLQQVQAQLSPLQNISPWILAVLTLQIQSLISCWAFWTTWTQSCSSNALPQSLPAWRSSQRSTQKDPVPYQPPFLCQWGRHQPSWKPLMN
Sequence of Transcriptional activator Myb (Homo sapiens) (P10242 whole entry, looked up): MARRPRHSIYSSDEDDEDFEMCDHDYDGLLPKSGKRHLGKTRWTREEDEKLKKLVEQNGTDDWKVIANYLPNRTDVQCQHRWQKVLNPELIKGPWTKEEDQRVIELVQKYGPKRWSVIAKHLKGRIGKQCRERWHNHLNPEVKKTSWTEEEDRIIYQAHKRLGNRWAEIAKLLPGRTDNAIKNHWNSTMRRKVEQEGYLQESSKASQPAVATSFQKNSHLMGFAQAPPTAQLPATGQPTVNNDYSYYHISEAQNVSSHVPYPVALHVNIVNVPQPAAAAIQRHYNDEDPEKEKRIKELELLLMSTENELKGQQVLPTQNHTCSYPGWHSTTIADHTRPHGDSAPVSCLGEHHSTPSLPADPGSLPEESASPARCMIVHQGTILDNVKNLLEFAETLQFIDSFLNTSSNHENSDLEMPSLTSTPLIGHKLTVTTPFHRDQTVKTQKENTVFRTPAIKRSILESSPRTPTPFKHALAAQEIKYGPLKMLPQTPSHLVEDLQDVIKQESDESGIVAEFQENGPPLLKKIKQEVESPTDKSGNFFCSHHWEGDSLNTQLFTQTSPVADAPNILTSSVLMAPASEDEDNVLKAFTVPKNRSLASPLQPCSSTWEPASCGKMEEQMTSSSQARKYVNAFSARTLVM
Sequence of Nuclear receptor subfamily 1 group I member 3 (Homo sapiens) (Q14994 whole entry, looked up, the tested form may be a part): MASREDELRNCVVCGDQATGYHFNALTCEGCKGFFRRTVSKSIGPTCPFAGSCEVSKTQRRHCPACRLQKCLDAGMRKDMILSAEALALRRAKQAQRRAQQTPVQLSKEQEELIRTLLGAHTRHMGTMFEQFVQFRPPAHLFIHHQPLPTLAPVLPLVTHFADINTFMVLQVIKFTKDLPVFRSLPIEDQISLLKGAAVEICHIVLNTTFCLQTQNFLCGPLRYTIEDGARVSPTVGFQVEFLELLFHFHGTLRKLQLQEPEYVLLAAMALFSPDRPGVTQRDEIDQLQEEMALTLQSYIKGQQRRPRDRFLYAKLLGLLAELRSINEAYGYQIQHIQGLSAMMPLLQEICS
Sequence of Estrogen receptor (Homo sapiens) (P03372 whole entry, looked up, the tested form may be a part): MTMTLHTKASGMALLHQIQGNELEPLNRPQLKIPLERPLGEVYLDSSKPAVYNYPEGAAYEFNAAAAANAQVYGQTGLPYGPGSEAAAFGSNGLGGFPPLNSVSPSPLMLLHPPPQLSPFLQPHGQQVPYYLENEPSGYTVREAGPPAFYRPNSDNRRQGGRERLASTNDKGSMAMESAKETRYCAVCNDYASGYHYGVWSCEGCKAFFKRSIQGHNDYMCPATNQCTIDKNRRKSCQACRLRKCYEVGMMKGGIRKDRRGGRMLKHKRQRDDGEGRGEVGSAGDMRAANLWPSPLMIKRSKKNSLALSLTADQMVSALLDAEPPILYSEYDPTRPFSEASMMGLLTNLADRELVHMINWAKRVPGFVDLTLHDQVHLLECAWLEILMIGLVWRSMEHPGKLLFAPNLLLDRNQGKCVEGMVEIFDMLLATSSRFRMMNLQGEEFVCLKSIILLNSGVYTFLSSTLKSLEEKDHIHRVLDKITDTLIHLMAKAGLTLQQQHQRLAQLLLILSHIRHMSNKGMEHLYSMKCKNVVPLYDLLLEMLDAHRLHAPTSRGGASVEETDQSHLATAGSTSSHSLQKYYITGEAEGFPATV
Sequence of Hepatocyte nuclear factor 4-alpha (Homo sapiens) (P41235 whole entry, looked up): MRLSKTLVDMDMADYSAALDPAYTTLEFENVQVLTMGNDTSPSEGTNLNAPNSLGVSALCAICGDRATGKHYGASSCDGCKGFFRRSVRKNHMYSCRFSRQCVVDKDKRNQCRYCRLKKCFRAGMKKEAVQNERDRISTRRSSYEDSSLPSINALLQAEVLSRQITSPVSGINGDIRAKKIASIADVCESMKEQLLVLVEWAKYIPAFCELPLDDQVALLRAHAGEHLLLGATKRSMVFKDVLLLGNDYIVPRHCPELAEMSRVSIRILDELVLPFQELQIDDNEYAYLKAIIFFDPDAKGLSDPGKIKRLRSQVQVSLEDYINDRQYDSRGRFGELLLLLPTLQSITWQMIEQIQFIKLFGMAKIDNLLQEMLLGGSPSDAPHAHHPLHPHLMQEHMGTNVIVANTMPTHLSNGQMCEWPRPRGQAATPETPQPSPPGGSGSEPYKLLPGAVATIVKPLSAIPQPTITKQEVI

C1CC2OC2CC1C1CO1 (centres undefined)
inactive: [1] | [2] | [3] | [4] | [5] | [6] | [7] | [8] | [9] | [10]

C[C@]12CCC(=O)C=C1CC[C@@H]1[C@@H]2CC[C@@]2(C)[C@H]1CC[C@]2(C)O
active: [3] 18.2 µM | [9] 21.6 µM
inactive: [1] | [2] | [3] | [11] | [4] | [5] | [12] | [13] | [6] | [14] | [15] | [16] | [7] | [8] | [9] | [10]

O=C(O)C(F)(F)C(F)(F)C(F)(F)C(F)(F)C(F)(F)C(F)(F)C(F)(F)C(F)(F)C(F)(F)F
active: [1] 61.9 µM | [17] 25.4 µM and 22.6 µM and 17.2 µM | [4] 50.8 µM and 50 µM
inactive: [1] | [11] | [4] | [5] | [12] | [13] | [14] | [15] | [16] | [7] | [8] | [9] | [10]

Cc1ccccc1CO[C@@H]1C[C@@]2(C(C)C)CC[C@]1(C)O2
active: [3] 21.4 µM
inactive: [1] | [11] | [4] | [14] | [16] | [7] | [8] | [9] | [10]

CO/C=C(/C(=O)OC)c1ccccc1COc1cccc(C(F)(F)F)n1
inactive: [1] | [11] | [5] | [6] | [7] | [8] | [9] | [10]
active: [3] 11.9 µM | [4] 7.76 µM

COS(=O)(=O)OC
inactive: [1] | [3] | [4] | [14] | [16] | [7] | [8] | [9] | [10]

O=C(N[C@H]1CN2CCC1CC2)c1cc2ccoc2cn1
not listed: [2] | [5] | [6] | [11] | [12] | [18]
inactive: all other assays above

Nc1ccc(-c2ccc(N)cc2)cc1
active: [17] 38 µM
not listed: [2] | [5] | [6] | [14] | [18]
inactive: all other assays above

CCOP(=S)(OCC)SCSC(C)(C)C
active: [17] 19.8 µM and 13.2 µM | [14] 20.2 µM and 27.7 µM
not listed: [2] | [6] | [12] | [13] | [18]
inactive: all other assays above

Cc1cc2c3c(c1)C(c1ccccc1)=N[C@@H](NC(=O)c1ccncc1)C(=O)N3CC2
active: [3] 5.69 µM | [4] 100 µM
inactive: [1] | [17] | [5] | [12] | [7] | [8] | [9] | [10]

Cc1ccc(O)c(C)c1
inactive: [1] | [17] | [4] | [5] | [12] | [13] | [8] | [9] | [10]

CCOCCOC(C)=O
inactive: [1] | [3] | [4] | [16] | [8] | [9] | [10]

c1ccc(-c2ccccc2)cc1
not listed: [2] | [3] | [11] | [14] | [15] | [16]
inactive: all other assays above

Nn1cnnc1
inactive: [1] | [3] | [4] | [13] | [14] | [16] | [8] | [9] | [10]
active: [17] 26 µM

NS(=O)(=O)C(F)(F)C(F)(F)C(F)(F)C(F)(F)C(F)(F)C(F)(F)C(F)(F)C(F)(F)F
active: [17] 25.8 µM and 7.34 µM and 5.15 µM | [4] 41.7 µM and 39.9 µM and 50 µM | [10] 44.3 µM and 37.1 µM and 50 µM
not listed: [2] | [3] | [12] | [18]
inactive: all other assays above

CCNc1nc(NC(C)C)nc(SC)n1
active: [3] 50 µM
not listed: [2] | [6] | [12] | [13] | [17]
inactive: all other assays above

CCC(C)c1cc([N+](=O)[O-])cc([N+](=O)[O-])c1O (centres undefined)
active: [3] 12.6 µM | [17] 0.807 µM | [4] 10.2 µM
not listed: [2] | [5] | [7] | [12] | [18]
inactive: all other assays above

ClC1=C(Cl)[C@]2(Cl)[C@@H]3[C@@H]4C[C@@H]([C@H]5O[C@@H]45)[C@@H]3[C@@]1(Cl)C2(Cl)Cl
inactive: [1] | [4] | [13] | [16] | [7] | [8] | [9] | [10]
active: [3] 17.6 µM | [17] 5.89 µM
